# Reference: paper PMC7862700, “An all-to-all approach to the identification of sequence-specific readers for epigenetic DNA modifications on cytosine”
# Legend:
# Assay in all cases: DAPPL (digital affinity profiling via proximity ligation, sequencing); 10 mM Tris-HCl pH 7.5, 50 mM NaCl, 1 mM DTT, 4% glycerol, room temperature, 30 min; GST-TFs on glutathione beads, 16-mer random dsDNA library, 0.1% formaldehyde crosslink after washing; high values mean tight binding
# Conditions in all cases: protein: recombinant; tags: N-terminal GST; dsDNA, one strand shown
# [1] = biological target: T1, ERF (Homo sapiens, UniProt P50548 1-548)
# T1 sequence: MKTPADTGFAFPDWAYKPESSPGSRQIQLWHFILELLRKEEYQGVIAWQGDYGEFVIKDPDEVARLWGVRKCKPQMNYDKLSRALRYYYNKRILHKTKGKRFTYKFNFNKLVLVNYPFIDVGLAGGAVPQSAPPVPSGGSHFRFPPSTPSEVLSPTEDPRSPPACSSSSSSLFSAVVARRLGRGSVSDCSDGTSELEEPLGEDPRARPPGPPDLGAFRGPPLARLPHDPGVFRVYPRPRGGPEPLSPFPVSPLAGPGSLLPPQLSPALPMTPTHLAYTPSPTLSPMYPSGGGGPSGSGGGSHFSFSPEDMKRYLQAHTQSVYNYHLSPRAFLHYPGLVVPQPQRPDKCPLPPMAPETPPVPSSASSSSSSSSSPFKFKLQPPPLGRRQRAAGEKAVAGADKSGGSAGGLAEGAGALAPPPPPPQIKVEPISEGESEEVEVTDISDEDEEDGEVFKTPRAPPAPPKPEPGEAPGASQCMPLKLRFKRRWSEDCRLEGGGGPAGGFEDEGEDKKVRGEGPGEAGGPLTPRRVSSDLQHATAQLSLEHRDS
# Outline: (§1)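 Sequencing on an Illumina NextSeq500 followed washing, crosslinking with 0.1% formaldehyde, proximity ligation (BsaI/T4 ligase, 1 h, 37 °C) and PCR amplification of pools that had been incubated for 30 min at room temperature with 200 nmole of a random double-stranded 16-mer DNA library in Tris/NaCl/DTT/glycerol buffer. Each pool held DNA-barcoded human transcription factors, expressed in yeast as GST fusions and captured on glutathione beads, plus a tag-only sample. Binding signal is a hexamer's read frequency for a factor divided by its frequency in the tag-only sample.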
# [2] = biological target: T2, ETV3L (Homo sapiens, UniProt Q6ZN32 1-361)
# T2 sequence: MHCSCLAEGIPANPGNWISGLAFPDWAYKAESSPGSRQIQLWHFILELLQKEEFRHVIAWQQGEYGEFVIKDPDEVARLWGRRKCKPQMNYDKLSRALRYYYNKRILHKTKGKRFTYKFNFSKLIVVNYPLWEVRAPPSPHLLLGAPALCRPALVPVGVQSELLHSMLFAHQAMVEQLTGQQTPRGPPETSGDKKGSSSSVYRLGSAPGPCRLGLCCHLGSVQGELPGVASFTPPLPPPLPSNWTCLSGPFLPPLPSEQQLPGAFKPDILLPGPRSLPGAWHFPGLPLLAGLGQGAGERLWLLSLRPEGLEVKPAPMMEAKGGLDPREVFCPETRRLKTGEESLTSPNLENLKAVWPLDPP
# Outline: as §1
# [3] = biological target: T3, ETS2 (Homo sapiens, UniProt P15036 1-469)
# T3 sequence: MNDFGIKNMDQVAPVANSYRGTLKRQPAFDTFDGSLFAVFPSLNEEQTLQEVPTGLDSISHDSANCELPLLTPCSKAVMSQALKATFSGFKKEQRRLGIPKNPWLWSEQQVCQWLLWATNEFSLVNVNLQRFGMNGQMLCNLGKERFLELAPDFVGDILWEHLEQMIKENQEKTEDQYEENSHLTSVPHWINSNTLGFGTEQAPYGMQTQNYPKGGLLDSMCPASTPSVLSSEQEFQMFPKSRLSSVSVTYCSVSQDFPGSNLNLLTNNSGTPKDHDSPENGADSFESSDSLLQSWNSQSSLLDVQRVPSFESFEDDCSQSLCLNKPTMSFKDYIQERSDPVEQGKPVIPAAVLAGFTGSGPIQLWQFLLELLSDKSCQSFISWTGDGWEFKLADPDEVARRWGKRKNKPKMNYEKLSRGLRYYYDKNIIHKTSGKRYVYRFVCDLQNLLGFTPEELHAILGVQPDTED
# Outline: as §1
# [4] = biological target: T4, SPDEF (Homo sapiens, UniProt O95238 1-335)
# T4 sequence: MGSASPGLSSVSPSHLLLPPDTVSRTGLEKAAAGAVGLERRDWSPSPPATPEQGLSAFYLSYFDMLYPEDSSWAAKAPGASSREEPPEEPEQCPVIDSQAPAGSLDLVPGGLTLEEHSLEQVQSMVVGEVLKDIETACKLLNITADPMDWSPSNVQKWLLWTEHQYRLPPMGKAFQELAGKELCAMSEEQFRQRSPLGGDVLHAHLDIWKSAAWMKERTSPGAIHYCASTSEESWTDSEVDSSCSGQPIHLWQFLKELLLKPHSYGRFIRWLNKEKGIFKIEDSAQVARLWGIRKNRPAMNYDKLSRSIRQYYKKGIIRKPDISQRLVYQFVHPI
# Outline: as §1
# [5] = biological target: T5, ETV7 (Homo sapiens, UniProt Q9Y603 1-341)
# T5 sequence: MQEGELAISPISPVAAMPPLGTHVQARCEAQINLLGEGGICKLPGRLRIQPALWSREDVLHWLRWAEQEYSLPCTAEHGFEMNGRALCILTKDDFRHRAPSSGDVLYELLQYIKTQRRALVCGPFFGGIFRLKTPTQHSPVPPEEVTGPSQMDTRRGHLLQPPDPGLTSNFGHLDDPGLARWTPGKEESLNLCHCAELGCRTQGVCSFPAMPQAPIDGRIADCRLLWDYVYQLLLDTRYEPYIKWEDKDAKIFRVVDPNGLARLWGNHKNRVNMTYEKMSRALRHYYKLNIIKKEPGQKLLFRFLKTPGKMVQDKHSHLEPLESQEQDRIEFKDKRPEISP
# Outline: as §1
# [6] = biological target: T6, ELF5 (Homo sapiens, UniProt Q9UKW6-2 1-255)
# T6 sequence: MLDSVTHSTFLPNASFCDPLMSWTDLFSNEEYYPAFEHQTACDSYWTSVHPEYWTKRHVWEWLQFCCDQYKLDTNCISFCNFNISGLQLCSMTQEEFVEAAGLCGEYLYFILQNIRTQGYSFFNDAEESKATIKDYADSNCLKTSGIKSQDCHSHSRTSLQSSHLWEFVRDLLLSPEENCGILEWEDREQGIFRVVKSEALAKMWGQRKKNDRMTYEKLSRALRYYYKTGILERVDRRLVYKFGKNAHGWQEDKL
# Outline: as §1
# [7] = biological target: T7, ETV3 (Homo sapiens, UniProt P41162-2 1-143)
# T7 sequence: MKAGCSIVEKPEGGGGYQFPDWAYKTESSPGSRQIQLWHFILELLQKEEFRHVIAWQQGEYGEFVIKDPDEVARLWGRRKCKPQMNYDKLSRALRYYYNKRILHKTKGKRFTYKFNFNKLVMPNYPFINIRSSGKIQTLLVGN
# Outline: as §1
# [8] = biological target: ETV6 (Homo sapiens, UniProt P41212 1-452)
# Chain of ETV6 (P41212 whole entry): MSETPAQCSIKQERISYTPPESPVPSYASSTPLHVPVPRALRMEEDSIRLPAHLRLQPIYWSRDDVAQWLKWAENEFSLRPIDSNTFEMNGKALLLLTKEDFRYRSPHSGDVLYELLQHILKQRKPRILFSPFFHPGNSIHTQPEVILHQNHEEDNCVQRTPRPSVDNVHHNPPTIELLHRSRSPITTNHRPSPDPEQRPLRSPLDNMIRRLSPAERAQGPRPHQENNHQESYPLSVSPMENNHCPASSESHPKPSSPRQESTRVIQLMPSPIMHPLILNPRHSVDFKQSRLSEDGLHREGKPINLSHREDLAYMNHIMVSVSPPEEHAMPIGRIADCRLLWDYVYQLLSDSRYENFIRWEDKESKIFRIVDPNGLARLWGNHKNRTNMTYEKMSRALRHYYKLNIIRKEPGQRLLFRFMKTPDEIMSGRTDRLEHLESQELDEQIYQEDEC
# Outline: as §1
Sequence,binding signal [1],binding signal [2],binding signal [3],binding signal [4],binding signal [5],binding signal [6],binding signal [7],binding signal [8]
CCCCAC,"1.14 fold enrichment (6-mer frequency, TF over GST control)","1.28 fold enrichment (6-mer frequency, TF over GST control)","1.22 fold enrichment (6-mer frequency, TF over GST control)","1.2 fold enrichment (6-mer frequency, TF over GST control)","1.11 fold enrichment (6-mer frequency, TF over GST control)","1.19 fold enrichment (6-mer frequency, TF over GST control)","1.2 fold enrichment (6-mer frequency, TF over GST control)","1.1 fold enrichment (6-mer frequency, TF over GST control)"
GAAGAA,"1.02 fold enrichment (6-mer frequency, TF over GST control)","1.18 fold enrichment (6-mer frequency, TF over GST control)","1.16 fold enrichment (6-mer frequency, TF over GST control)","1.09 fold enrichment (6-mer frequency, TF over GST control)","1.16 fold enrichment (6-mer frequency, TF over GST control)","1.27 fold enrichment (6-mer frequency, TF over GST control)","1.12 fold enrichment (6-mer frequency, TF over GST control)","1.18 fold enrichment (6-mer frequency, TF over GST control)"
CCGTCA,"1.08 fold enrichment (6-mer frequency, TF over GST control)","1.28 fold enrichment (6-mer frequency, TF over GST control)","1.28 fold enrichment (6-mer frequency, TF over GST control)","1.38 fold enrichment (6-mer frequency, TF over GST control)","1.26 fold enrichment (6-mer frequency, TF over GST control)","1.22 fold enrichment (6-mer frequency, TF over GST control)","1.19 fold enrichment (6-mer frequency, TF over GST control)","1.25 fold enrichment (6-mer frequency, TF over GST control)"
GGAACA,"1.01 fold enrichment (6-mer frequency, TF over GST control)","1.07 fold enrichment (6-mer frequency, TF over GST control)","1.08 fold enrichment (6-mer frequency, TF over GST control)","1.15 fold enrichment (6-mer frequency, TF over GST control)","1.03 fold enrichment (6-mer frequency, TF over GST control)","1.28 fold enrichment (6-mer frequency, TF over GST control)","1.14 fold enrichment (6-mer frequency, TF over GST control)","1.02 fold enrichment (6-mer frequency, TF over GST control)"
GCTCGT,"1.2 fold enrichment (6-mer frequency, TF over GST control)","1.23 fold enrichment (6-mer frequency, TF over GST control)","1.12 fold enrichment (6-mer frequency, TF over GST control)","1.15 fold enrichment (6-mer frequency, TF over GST control)","1.11 fold enrichment (6-mer frequency, TF over GST control)","1.1 fold enrichment (6-mer frequency, TF over GST control)","1.15 fold enrichment (6-mer frequency, TF over GST control)","1.16 fold enrichment (6-mer frequency, TF over GST control)"
TGACGC,"1.34 fold enrichment (6-mer frequency, TF over GST control)","1.24 fold enrichment (6-mer frequency, TF over GST control)","1.12 fold enrichment (6-mer frequency, TF over GST control)","1.13 fold enrichment (6-mer frequency, TF over GST control)","1.13 fold enrichment (6-mer frequency, TF over GST control)","1.19 fold enrichment (6-mer frequency, TF over GST control)","1.15 fold enrichment (6-mer frequency, TF over GST control)","1.19 fold enrichment (6-mer frequency, TF over GST control)"
ACCCTC,"1.19 fold enrichment (6-mer frequency, TF over GST control)","1.08 fold enrichment (6-mer frequency, TF over GST control)","1.19 fold enrichment (6-mer frequency, TF over GST control)","1.11 fold enrichment (6-mer frequency, TF over GST control)","1.13 fold enrichment (6-mer frequency, TF over GST control)","1.06 fold enrichment (6-mer frequency, TF over GST control)","1.16 fold enrichment (6-mer frequency, TF over GST control)","1.12 fold enrichment (6-mer frequency, TF over GST control)"
TGTCCC,"1.26 fold enrichment (6-mer frequency, TF over GST control)","1.18 fold enrichment (6-mer frequency, TF over GST control)","1.41 fold enrichment (6-mer frequency, TF over GST control)","1.34 fold enrichment (6-mer frequency, TF over GST control)","1.46 fold enrichment (6-mer frequency, TF over GST control)","1.44 fold enrichment (6-mer frequency, TF over GST control)","1.2 fold enrichment (6-mer frequency, TF over GST control)","1.28 fold enrichment (6-mer frequency, TF over GST control)"
